Screening data (PubChem)
RTF Ca sens inh: cardiac RTF calcium sensitivity inhibitors, primary screen, biochemical, IANBD-TnC fluorescence, EC70 calcium; Troponin I, cardiac muscle (Homo sapiens) + Troponin T, cardiac muscle (Homo sapiens) + …; IANBD-labeled cardiac RTF, Ca2+ fluorescence; inhibition, % at 7.15 µM; 340,000 tested, 0.12% active;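 active = inhibition above the mean inhibition of all tested compounds plus 3 SD, cut at about 17% in these data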;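 note: assay run at fixed EC70 calcium of 1.6 mM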
cardiac RTF act: cardiac RTF calcium sensitivity activators, primary screen, biochemical, IANBD-TnC fluorescence, EC20 calcium; 340,000 tested, 0.24% active; activation, % at 7.2 µM; IANBD-labeled TnC RTF fluorescence at EC20 calcium; 0% EC20 calcium, 100% full calcium; AID 493008, 2010; Troponin I, cardiac muscle (Homo sapiens) + Troponin T, cardiac muscle (Homo sapiens) + …;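 active = activation above the mean over all tested compounds plus 3 SD, cut at about 30% in these data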;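 note: rise in fluorescence read as greater calcium sensitivity of cardiac thin filaments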
IDE act: human IDE activators in live cells, primary screen, fluorescence polarization, HEK cells, FAbeta-B substrate. activation, % at 5.96 µM. Insulin-degrading enzyme (Homo sapiens), P14735. FAbeta-B cleavage; 0% vehicle, 100% cell-free pure enzyme wells. 340,000 tested, 0.073% active;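 active = activation above the mean of all tested compounds plus 3 SD, set per screening campaign, cut at about 17% in these data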
CRFBP-R2 block: antagonists of CRF-BP/CRF-R2 complex, primary screen, cell-based, HEK293, calcium dye fluorescence, uHTS. CRF-induced calcium fluorescence. 350,000 tested, 0.59% active. inhibition, % at 11.8 µM. AID 588475, 2011;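 active = inhibition of the ligand-induced calcium signal above about 50% at the single tested concentration, limit read from the data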
CRFBP-R2 agonist: agonists of CRF-BP/CRF-R2 complex, primary screen, cell-based, HEK293, calcium dye fluorescence, uHTS. CRF-binding protein / CRF receptor 2 complex (human). calcium dye fluorescence (FLIPR); percent of saturating CRF peptide response. activation, % at 13.2 µM. 350,000 tested, 0.46% active;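 active = activation of at least 50%, plus an integration ratio under a set limit after plate pattern correction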;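 note: plate controls were neutral control wells without compound for no effect and CRF at EC100 for full effect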
IDE inh: human IDE inhibitors in live cells, primary screen, fluorescence polarization, HEK cells, FAbetaB substrate; inhibition, % at 5.59 µM; AID 434962, 2010; 320,000 tested, 0.41% active; FAbetaB cleavage;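 active = percent inhibition above the average of all tested compounds plus 3 SD, set per screening campaign, cut at about 16% in these data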;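 note: IDE supplied by intact live HEK cells; FP after avidin binding of uncleaved biotin substrate so inhibition keeps polarization high; 0% = DMSO wells and 100% = 60 µM reference IDE inhibitor Ii1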
The depositor's hits bear a star; . = not tested or not shown. Compounds with a hit are over-represented: about 1.5% of the library has one in this group of screens.

SMILES	RTF Ca sens inh	cardiac RTF act	IDE act	CRFBP-R2 block	CRFBP-R2 agonist	IDE inh
CCC1(CC)COP(=O)(OCC(Cl)CCl)OC1 (configuration not stated)	-6	10	2	11	-1	.
C[C@]12CCC3[C@@H](CCC4=CC(=O)CC[C@@]43CO)C1CCC2=O (some centres not stated)	-11	-1	-3	5	1	4
ClCCN1CCN(c2ccnc3cc(Cl)ccc23)CC1	-6	-4	-8	3	1	-1
Cc1c(NS(=O)(=O)c2ccccc2)ccc([N+](=O)[O-])c1Cl	1	-2	-3	54*	29	.
COc1ccccc1C(=O)Nc1ccc2c(c1)CC1(C(=O)N(C)C(=O)N(C)C1=O)C1CCCN21 (configuration not stated)	-2	-3	1	-106	182*	5
CC/C(=C\C=C\[C@@H]1C=C[C@@H]2CCC[C@H]2[C@@H]1C(=O)c1ccc[nH]1)[C@@H]1O[C@@H]([C@@H](C)C(=O)O)CC[C@@H]1C	.	.	.	22	67*	2
O=[N+]([O-])c1ccc(NCc2ccc(Cl)cc2)c2ccncc12	-13	0	-1	13	-1	4
O=C1NC(=O)C(=Cc2coc3ccccc3c2=O)C(=O)N1	-4	11	-3	-45	71*	-1
CC(=Nc1ccccc1N)c1c(O)n(C)c(=O)[nH]c1=O	-1	2	1	9	0	5
O=c1c2ccccc2nc(/C=C/c2ccccc2)n1-c1ccccc1O	3	2	4	-12	-1	-3
O=[N+]([O-])c1ccc(N2CCCCCC2)c2nonc12	-456	316*	-68	-136	191*	-21
Cc1cc2c(C(F)(F)F)cc(=O)oc2c2c1NCCC2	-105	63*	-12	-214	178*	5
C#CC1(OC(=O)c2ccccc2)CC(C)N(C)CC1C (configuration not stated)	-4	8	0	3	2	.
CCCCn1c(O)c(C(=O)/C=C/c2c[nH]c3ccccc23)c(=O)[nH]c1=O	-28	67*	-6	-100	130*	1
NN=C1C(Cl)=C(Cl)C(Cl)=C1Cl	.	.	.	-12	3	.
Cc1ccccc1-n1c(/C=C/c2ccccn2)nc2ccccc2c1=O	-2	-1	-2	0	-1	2
Cc1cccc(N2C(=O)/C(=C/c3ccc(N4CCN(C)CC4)o3)C(=O)NC2=S)c1C	-45	89*	-26	-29	51*	9
Cc1ccc(N2CCNCC2C)cc1 (configuration not stated)	2	-3	-2	23	12	.
CCc1ccccc1N1C(=O)/C(=C/c2ccc(N3CCN(C)CC3)o2)C(=O)NC1=S	-41	65*	-20	-31	55*	1
O=C(c1ccccc1)C1NC1c1ccccc1 (configuration not stated)	-4	9	20*	8	-1	3
Cc1ccccc1N1C(=O)NC(=O)/C(=C\c2cc(Br)c(N3CCOCC3)o2)C1=O	-51	64*	-14	-112	113*	2
Nc1ccc2nonc2c1[N+](=O)[O-]	-131	102*	9	-31	70*	3
O=c1c2ccccc2nc(/C=C/c2ccccc2)n1-c1ccc(O)cc1	2	3	3	-4	1	7
CCN(CCNc1ccc([N+](=O)[O-])c2cccnc12)S(=O)(=O)c1ccccc1	2	0	1	18	-1	-10
